Measured values reported in PubChem BioAssay.
For some of these results: Measured potencies and affinities stand elsewhere. Activity calls are given as the source filed them. Unless noted, no cut-off is given here; in the data, nearly all actives have IC50 up to about 0.98 µM.

tested on: not listed separately; assay: inhibition of 3D7 malaria parasite growth – strain 3D7 (AID 2306; call rule not given here;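 note: 0% = DMSO wells and 100% = chloroquine plus artemisinin control wells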); conditions: P. falciparum 3D7 erythrocytic growth, LDH absorbance, 72 h; at 2 µM; stronger effect = higher value

Growth inhibition, active:
Cc1ccc(Cn2cnc3cc(C(=O)Nc4ccc(-c5ccc(CN(C)C)cc5)cc4)ccc3c2=O)o1 82%
COc1cc2c(cc1N(C(C)C)S(=O)(=O)c1sc3ccc(Cl)cc3c1C)CCNCC2 91%
Cc1cc(-c2c[nH]c3ncc(-c4cccc5ncccc45)cc23)ccc1C(=O)O 99%
O=C(N[C@@H](Cc1ccccc1)[C@H](O)CNC1CCCc2ccccc21)c1cc(C2CCCC2)cc(N2CCCC2=O)c1 (some centres not stated) 97%
O=C(NC(CCCN1CCC2(CC1)OCc1ccccc12)c1ccc(Cl)c(Cl)c1)c1cc(C(F)(F)F)cc(C(F)(F)F)c1 (configuration not stated) 100%
CN(C(=O)/C=C/c1cc(C(F)(F)F)ccc1F)C1CCN(CCCCCNC(=O)/C=C/c2ccc(Cl)c(Cl)c2)CC1 101%
Cc1[nH]c(C)c(-c2ccc(OCc3ccccc3C(F)(F)F)nc2)c(=O)c1Br 98%
CCCCOC(=O)C1=C(C)NC2=C(C(=O)CC(c3ccc(OC)c(OC)c3)C2)C1c1ccc(O)cc1 (configuration not stated) 90%
Cc1ccc(C)c(Cn2ccc3nc(N)nc(N)c32)c1 97%
CCOC(=O)c1ccc(NC(=O)N[C@@H](Cc2ccccc2)C(=O)NC2CCN(Cc3ccc(OCCCN(C)C)cc3)C2)cc1 (some centres not stated) 91%
COc1ccc(NC2=C(c3ccccc3)C(=O)c3ccccc32)cn1 96%
NC(=NC1CC1)c1ccc2nc(CCCCCc3nc4ccc(C(N)=NC5CC5)cc4[nH]3)[nH]c2c1 89%
CCNc1cc(C)nc(Nc2ccc(NC(=O)c3ccco3)cc2)n1 95%
Cn1cncc1C(=O)Nc1cccc(-c2cccc(-c3nc4ccc(F)cc4[nH]3)c2)c1 102%
Cc1ccccc1N1CCN(c2ccc(C(=O)Nc3ccccc3)cn2)CC1 95%
CN(C)Cc1cc2c(O)c(Cc3ccccc3)ccc2o1 85%
COc1ccc(-c2nc3c(N)nc(N)nc3nc2-c2ccccc2Cl)cc1 (tested in a mixture with another compound) 93%
COc1ccccc1/C=C/C(=O)NCCC1CCN(CCCCCNC(=O)/C=C/c2ccc(Cl)c(Cl)c2)CC1 94%
O=C(Nc1cccc(-c2cccc(-c3nc4ccc(F)cc4[nH]3)c2)c1)c1ccncc1 92%
CC(C)CNC(=O)c1cncc(-c2ccc(CNC3Cc4ccccc4C3)cc2)c1 99%
CC(C)n1cc2c(ccc3nc(N)nc(N)c32)n1 92%
O=C(/C=C/c1ccc(Cl)c(Cl)c1)NCCCCCN1CCCC(CNC(=O)/C=C/c2ccccc2)C1 (configuration not stated) 98%
COc1cc2ncnc(Nc3ccc4nc(-c5ccccc5)[nH]c4c3)c2cc1OC 92%
COC(=O)C(Cc1ccccc1)NC(=O)NC1CCN(c2ccnc(Nc3ccc(F)cc3)n2)C1 (configuration not stated) 90%
CCC[C@@H]([C@@H](Cc1ccc(C)s1)C(=O)N[C@@H](CNC(C)=O)C(=O)Nc1nccs1)N(O)C=O 97%
N#Cc1ccc2c(c1)CCN(CCC1CCC(NC(=O)c3cc4cccc(Cl)c4[nH]3)CC1)CC2 (configuration not stated) 99%
CC(=O)c1cccc(NC(=O)NC2CCN(CCCCCNC(=O)/C=C/c3ccc(Cl)c(Cl)c3)CC2)c1 94%

target: Calcium-dependent protein kinase 1 (Plasmodium falciparum (isolate 3D7)) (UniProt P62344); assay: PfCDPK1 kinase inhibitors, biochemical, TCAMS library (AID 1159585); conditions: recombinant PfCDPK1, Kinase-Glo ATP depletion luminescence;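 note: inhibitors leave more ATP so luminescence rises with inhibition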
Sequence (P62344 whole entry, looked up): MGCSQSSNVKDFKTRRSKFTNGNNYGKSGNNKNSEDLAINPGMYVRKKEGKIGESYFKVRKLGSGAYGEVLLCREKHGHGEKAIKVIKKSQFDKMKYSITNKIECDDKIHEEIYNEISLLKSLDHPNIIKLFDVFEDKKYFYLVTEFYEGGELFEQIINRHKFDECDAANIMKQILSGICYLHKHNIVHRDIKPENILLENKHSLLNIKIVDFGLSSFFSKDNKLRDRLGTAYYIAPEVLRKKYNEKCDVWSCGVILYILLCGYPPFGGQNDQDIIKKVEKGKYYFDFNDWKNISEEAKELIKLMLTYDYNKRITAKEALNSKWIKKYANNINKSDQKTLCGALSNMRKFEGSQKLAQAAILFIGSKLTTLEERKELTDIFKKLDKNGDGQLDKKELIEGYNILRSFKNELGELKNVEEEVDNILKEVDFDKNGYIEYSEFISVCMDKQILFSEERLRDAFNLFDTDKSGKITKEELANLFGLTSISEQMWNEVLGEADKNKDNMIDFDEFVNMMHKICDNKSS

outcome, inactive:
O=C(NCCCCN1CCC(c2c[nH]c3ccc(-c4ccccc4)cc23)CC1)c1ccc(-c2ccccc2)cc1
O=C(CC1SC(N2N=C(c3cccs3)CC2c2ccccc2)=NC1=O)Nc1ccc(Cl)cc1 (configuration not stated)
N#Cc1cccc(NC(=O)c2cccc(S(=O)(=O)NC3CCN(CC4CCCCC4)C3)c2)c1 (configuration not stated)
CCOc1cc(C(C)C)ccc1N1CCN(CCCCNC(=O)c2ccc(NC(=O)c3ccc(Cl)cc3)cc2)CC1
COc1ccccc1-c1cccc2c(NC(=O)Nc3ccc4nccc(N5CCN(C)CC5)c4c3)ccnc12
C=C(C)Cn1cc(C2CCN(CCCCNC(=O)c3sc(-c4ccc(Cl)cc4Cl)nc3CO)CC2)c2ccccc21
O=[N+]([O-])c1cccc(NC(=S)N2CCCN(Cc3ccc(C(F)(F)F)cc3)CC2)c1
COc1ccc2nc(C)cc(NCc3cccc4ccccc34)c2c1
O=C(Nc1ccc(Oc2ccccc2)cc1)N(CCN1CCCC1)Cc1ccc(-c2ccc(CN3CCNCC3)cc2)cc1
CCN(CC)CCNc1nc(C=Cc2ccc(Cl)cc2)nc2cc3ccccc3cc12
O=C(N[C@@H](CC1CCCCC1)C(=O)NCCN1CCOCC1)c1ccc(O)c(-c2ccc(Cl)c(Cl)c2)c1
COC[C@H]1CCCN1Cc1ccc(-c2ccc(-c3nc4ccccc4[nH]3)s2)cc1
CN(C)CCOc1ccc(N2CCN(CCCCNC(=O)c3ccc(/C=C/c4cc(Cl)cc(Cl)c4)cc3)CC2)cc1
Cc1ccc(Cn2cnc3cc(C(=O)Nc4ccc(-c5ccc(CN(C)C)cc5)cc4)ccc3c2=O)o1
COc1cc2c(cc1N(C(C)C)S(=O)(=O)c1sc3ccc(Cl)cc3c1C)CCNCC2
Cc1cc(-c2c[nH]c3ncc(-c4cccc5ncccc45)cc23)ccc1C(=O)O
O=C(N[C@@H](Cc1ccccc1)[C@H](O)CNC1CCCc2ccccc21)c1cc(C2CCCC2)cc(N2CCCC2=O)c1 (some centres not stated)
O=C(NC(CCCN1CCC2(CC1)OCc1ccccc12)c1ccc(Cl)c(Cl)c1)c1cc(C(F)(F)F)cc(C(F)(F)F)c1 (configuration not stated)
CN(C(=O)/C=C/c1cc(C(F)(F)F)ccc1F)C1CCN(CCCCCNC(=O)/C=C/c2ccc(Cl)c(Cl)c2)CC1
Cc1[nH]c(C)c(-c2ccc(OCc3ccccc3C(F)(F)F)nc2)c(=O)c1Br
CCCCOC(=O)C1=C(C)NC2=C(C(=O)CC(c3ccc(OC)c(OC)c3)C2)C1c1ccc(O)cc1 (configuration not stated)
Cc1ccc(C)c(Cn2ccc3nc(N)nc(N)c32)c1
CCOC(=O)c1ccc(NC(=O)N[C@@H](Cc2ccccc2)C(=O)NC2CCN(Cc3ccc(OCCCN(C)C)cc3)C2)cc1 (some centres not stated)
COc1ccc(NC2=C(c3ccccc3)C(=O)c3ccccc32)cn1
NC(=NC1CC1)c1ccc2nc(CCCCCc3nc4ccc(C(N)=NC5CC5)cc4[nH]3)[nH]c2c1
CCNc1cc(C)nc(Nc2ccc(NC(=O)c3ccco3)cc2)n1
Cn1cncc1C(=O)Nc1cccc(-c2cccc(-c3nc4ccc(F)cc4[nH]3)c2)c1
Cc1ccccc1N1CCN(c2ccc(C(=O)Nc3ccccc3)cn2)CC1
CN(C)Cc1cc2c(O)c(Cc3ccccc3)ccc2o1
COc1ccc(-c2nc3c(N)nc(N)nc3nc2-c2ccccc2Cl)cc1 (tested in a mixture with another compound)
COc1ccccc1/C=C/C(=O)NCCC1CCN(CCCCCNC(=O)/C=C/c2ccc(Cl)c(Cl)c2)CC1
O=C(Nc1cccc(-c2cccc(-c3nc4ccc(F)cc4[nH]3)c2)c1)c1ccncc1
CC(C)CNC(=O)c1cncc(-c2ccc(CNC3Cc4ccccc4C3)cc2)c1
CC(C)n1cc2c(ccc3nc(N)nc(N)c32)n1
O=C(/C=C/c1ccc(Cl)c(Cl)c1)NCCCCCN1CCCC(CNC(=O)/C=C/c2ccccc2)C1 (configuration not stated)
COc1cc2ncnc(Nc3ccc4nc(-c5ccccc5)[nH]c4c3)c2cc1OC
COC(=O)C(Cc1ccccc1)NC(=O)NC1CCN(c2ccnc(Nc3ccc(F)cc3)n2)C1 (configuration not stated)
CCC[C@@H]([C@@H](Cc1ccc(C)s1)C(=O)N[C@@H](CNC(C)=O)C(=O)Nc1nccs1)N(O)C=O
N#Cc1ccc2c(c1)CCN(CCC1CCC(NC(=O)c3cc4cccc(Cl)c4[nH]3)CC1)CC2 (configuration not stated)
CC(=O)c1cccc(NC(=O)NC2CCN(CCCCCNC(=O)/C=C/c3ccc(Cl)c(Cl)c3)CC2)c1
